{
  "source": "PubChem BioAssay (NCATS)",
  "note": "Records with an inconclusive call do not appear. Unmarked numbers belong to inactive results. Calls of active or inactive are those of the source. Calls come from the whole dose curve; as a rule, active = well fitted inhibition curve with a large enough effect; inconclusive = small, poorly fitted or top-dose-only effect; inactive = flat fitted curve, though single readings scatter. % is set by controls: 0 for no effect and ±100 for the full control effect; potency is the fitted concentration of half-maximal effect.",
  "data": [
    {"target": "Ubiquitin carboxyl-terminal hydrolase 1 (Homo sapiens) (UniProt O94782)", "sequence (O94782 whole entry, looked up)": "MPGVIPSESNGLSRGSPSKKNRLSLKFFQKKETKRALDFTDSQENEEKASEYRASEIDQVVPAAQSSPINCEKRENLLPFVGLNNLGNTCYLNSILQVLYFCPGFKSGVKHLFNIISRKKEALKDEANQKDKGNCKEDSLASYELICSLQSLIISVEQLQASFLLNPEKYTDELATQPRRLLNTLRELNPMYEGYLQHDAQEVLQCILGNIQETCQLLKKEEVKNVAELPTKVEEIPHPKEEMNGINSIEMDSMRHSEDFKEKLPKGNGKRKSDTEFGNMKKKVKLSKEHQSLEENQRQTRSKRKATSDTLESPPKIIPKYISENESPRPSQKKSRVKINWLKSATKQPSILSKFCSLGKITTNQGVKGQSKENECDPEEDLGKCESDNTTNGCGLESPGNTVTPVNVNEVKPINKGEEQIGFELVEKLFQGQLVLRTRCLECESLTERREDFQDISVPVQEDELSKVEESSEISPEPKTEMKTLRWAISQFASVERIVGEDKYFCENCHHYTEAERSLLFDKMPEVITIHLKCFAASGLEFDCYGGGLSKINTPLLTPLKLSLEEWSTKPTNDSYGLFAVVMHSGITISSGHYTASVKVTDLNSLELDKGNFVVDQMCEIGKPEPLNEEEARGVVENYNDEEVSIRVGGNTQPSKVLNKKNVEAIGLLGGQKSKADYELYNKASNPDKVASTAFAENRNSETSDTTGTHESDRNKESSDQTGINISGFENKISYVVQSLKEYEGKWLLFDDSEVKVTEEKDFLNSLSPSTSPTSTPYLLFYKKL", "test": "Inhibitors of USP1/UAF1: Pilot qHTS (AID 504865); note: nearly all actives have a fitted effect of over 35% in size;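 for activity change, negative = inhibition: rhodamine fluorescence freed from ubiquitin-rhodamine substrate followed over time; top concentration of the series differs between compounds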", "details": "purified USP1/UAF1, Ub-rhodamine cleavage fluorescence; series mostly up to 114 µM; activity change, negative = inhibition: at the top concentration", "source_text": "Deubiquitinating enzymes (DUBs) are a class of enzymes that can cleave isopeptide bond formed between the C-terminal carboxylate of ubiquitin and a lysine side-chain amino group on the target protein. Among them, ubiquitin specific proteases (USPs) constitute the largest DUB family. Human USPs are emerging as promising targets for pharmacological intervention because of their connection to a number of human diseases, including prostate, colon and breast cancer (1, 2), pediatric acute lymphoblastic leukemia (3), and familial cylindromatosis (4). The advantage of inhibiting USPs lies in the potential specificity of therapeutic intervention that can lead to better efficacy and reduce nonspecific side effects.\nIn a collaboration between the University of Delaware and the NIH Chemical Genomics Center, a high-throughput screen assay was developed to screen for USP1/UAF1 inhibitors. This miniaturized assay has a fluorescent read-out and is used to screen the NIH Molecular Libraries Small Molecule Repository (MLSMR) in order to identify a small molecule that inhibits USP1.\nNIH Chemical Genomics Center [NCGC]\nNIH Molecular Libraries Probe Centers Network [MLPCN]\nAssay Submitter (PI): Zhihao Zhuang, University of Delaware\n1. Priolo, C., et al. (2006) The isopeptidase USP2a protects human prostate cancer from apoptosis. Cancer Res 66, 8625-8632\n2. Popov, N., et al. (2007) The ubiquitin-specific protease USP28 is required for MYC stability. Nat Cell Biol 9, 765-774\n3. De Pitta, C., et al. (2005) A leukemia-enriched cDNA microarray platform identifies new transcripts with relevance to the biology of pediatric acute lymphoblastic leukemia. Haematologica 90, 890-898\n4. Kovalenko, A., et al. (2003) The tumour suppressor CYLD negatively regulates NF-kappaB signalling by deubiquitination. Nature 424, 801-805\n3 microliters of reagents (buffer in columns 3 and 4 as negative control and 1nM USP1/UAF1 complex in columns 1, 2, and 5-48) are dispensed into Greiner black solid bottom 1536-well assay plates. Compounds are then transferred via Kalypsys pin tool equipped with 1536-pin array (10nl slotted pins, V&P Scientific, San Diego, CA). Following an incubation step of 15 min at room temperature, 1ul of Ub-Rho substrate (150nM final concentration) is added to initiate the reaction. The plates are immediately centrifuged at 1000 rpm for 15 seconds, and subsequently transferred to a ViewLux high-throughput CCD imager (PerkinElmer) wherein kinetic measurements of fluorescence are acquired using 480 nm excitation/540 nm emission filter set (6 reads every 60 seconds, see Table 1). All reagents are diluted in an assay buffer consisting of 50mM HEPES (pH 7.8), 0.5mM EDTA, 0.1 mg/ml BSA, 1mM TCEP, and 0.01% Tween-20.", "values": [
      {"smiles": "C=C1CC[C@H](O)C/C1=C/C=C1\\CCC[C@]2(C)[C@H]1CC[C@H]2[C@@H](C)CCCC(C)C", "activity change, negative = inhibition": "11.3% [at 54.9 µM]"},
      {"smiles": "CNC(=O)O/N=C(/C)SC", "activity change, negative = inhibition": "-6.54%"},
      {"smiles": "CN1CCc2cc3c(cc2[C@@H]1[C@@H]1OC(=O)c2c1ccc1c2OCO1)OCO3", "activity change, negative = inhibition": "7.28% [at 54.9 µM]"},
      {"smiles": "CN1CCCCC1c1ccc(-c2cccnc2)nc1", "note": "(stereo not given)", "activity change, negative = inhibition": "-10.4%"},
      {"smiles": "CCN1C[C@@]2(C)CC[C@@H](OC)[C@@]34C2C(O)[C@@]2(OCO[C@]25CC(OC)C2C[C@@]3(O)C5C2O)C14", "note": "(stereo not given in full)", "activity change, negative = inhibition": "-2.9%"},
      {"smiles": "CC(C)(C)C(=O)C(Oc1ccc(Cl)cc1)n1cncn1", "note": "(stereo not given)", "activity change, negative = inhibition": "-13%"},
      {"smiles": "CN1CC[C@]2(C)c3cc(O)ccc3N(C)[C@@H]12", "Potency": "2.82 µM (active)"},
      {"smiles": "CNC[C@H](O)c1ccc(O)c(OC)c1", "activity change, negative = inhibition": "-5.6% [at 54.9 µM]"},
      {"smiles": "CNC(=O)Oc1ccccc1OC(C)C", "activity change, negative = inhibition": "-6.74%"},
      {"smiles": "CC1=CC(=O)C2=C(C)C[C@@H](O)[C@@H]3[C@@H](OC(=O)[C@H]3C)[C@H]12", "activity change, negative = inhibition": "-10.9% [at 54.9 µM]"},
      {"smiles": "CN1[C@@H](C[C@@H](O)c2ccccc2)CCC[C@@H]1C[C@H](O)c1ccccc1", "activity change, negative = inhibition": "4.99% [at 54.9 µM]"},
      {"smiles": "C[C@]1(C(=O)O)CCC[C@]2(C)c3cc(O)ccc3CC[C@@H]12", "activity change, negative = inhibition": "-7.24%"},
      {"smiles": "C[C@@]12CCC(=O)C[C@@H]1CC[C@@H]1[C@@H]2CC[C@]2(C)C(=O)CC[C@@H]12", "activity change, negative = inhibition": "-10.1%"},
      {"smiles": "CNC1[C@@H](O)C(OC2C(N)C[C@H](N)[C@@H](O[C@@H]3OC(C(C)O)C(O)C(O)C3N)C2O)OC[C@]1(C)O", "note": "(stereo not given in full)", "activity change, negative = inhibition": "-2.84%"},
      {"smiles": "Nc1ncn[nH]1", "activity change, negative = inhibition": "-1.93%"},
      {"smiles": "O=C1C=C2C=C[C@H]3C[C@@]2(O1)[C@H]1CCCCN31", "activity change, negative = inhibition": "-10.6% [at 54.9 µM]"},
      {"smiles": "CCN(CC)C(=O)N[C@@H]1C[C@@H]2c3cccc4[nH]cc(c34)C[C@H]2N(C)C1", "activity change, negative = inhibition": "-7.46%"},
      {"smiles": "C[C@H]1CC[C@@H]2[C@@H](C)C(=O)O[C@H]3O[C@@]4(C)CC[C@H]1[C@@]32OO4", "activity change, negative = inhibition": "12.9% [at 54.9 µM]"},
      {"smiles": "C[C@]12CCC3C(CC[C@H]4C[C@@H](O)CC[C@]34C)[C@@H]1CCC2=O", "note": "(stereo not given in full)", "activity change, negative = inhibition": "-4.39%"},
      {"smiles": "COc1cc2c(c(OC)c1OC)-c1ccc(O)c(=O)cc1[C@H](N)CC2", "activity change, negative = inhibition": "13% [at 54.9 µM]"},
      {"smiles": "CCN1C[C@]2(C)CC[C@H](O)[C@@]34[C@@H]5CC6[C@@H](OC)C[C@@](O)([C@@H]5[C@@H]6O)[C@H](C[C@@H]23)[C@H]14", "activity change, negative = inhibition": "-4.95% [at 54.9 µM]"},
      {"smiles": "COc1cc(CNC(=O)CCCC/C=C/C(C)C)ccc1O", "activity change, negative = inhibition": "-14.2%"},
      {"smiles": "CN1C2CC(OC(=O)C(CO)c3ccccc3)CC1C(O)C2", "note": "(stereo not given)", "activity change, negative = inhibition": "-6.5%"},
      {"smiles": "C/C=C(\\C)C(=O)OC1CC(OC(C)=O)[C@@]2(C(=O)OC)COC3C2[C@@]12CO[C@](O)(C(=O)OC)C2[C@](C)(C12OC1(C)C1CC2OC2OC=C[C@]21O)C3O", "note": "(stereo not given in full)", "activity change, negative = inhibition": "-14.4%"},
      {"smiles": "O=S1OCC2C(CO1)C1(Cl)C(Cl)=C(Cl)C2(Cl)C1(Cl)Cl", "note": "(stereo not given)", "activity change, negative = inhibition": "-17.5%"},
      {"smiles": "Cc1cc(OC(=O)N2CCCCC2)c(C(C)C)cc1[N+](C)(C)C", "activity change, negative = inhibition": "-4.83%"},
      {"smiles": "CCCCC/C=C\\C/C=C\\C/C=C\\C/C=C\\CCCC(=O)O", "Potency": "50.1 µM (active)"},
      {"smiles": "COc1cc(OC)c2c(c1)OC(c1ccc(OC)c(OC)c1)C(O)C2", "note": "(stereo not given)", "activity change, negative = inhibition": "-9.98%"},
      {"smiles": "C[C@@]12CC(c3ccoc3)OC(=O)C1CC[C@@]1(C)C2C2C=C[C@@]1(O)C(=O)O2", "note": "(stereo not given in full)", "activity change, negative = inhibition": "-12.8%"},
      {"smiles": "COc1cc2c(c(OC)c1OC)-c1ccc(OC)c(=O)cc1C(NC(C)=O)CC2", "note": "(stereo not given)", "activity change, negative = inhibition": "2.17%"},
      {"smiles": "CC[C@@]1(O)CC(O)c2c(cc3c(c2O)C(=O)c2c(O)ccc(O)c2C3=O)C1C(=O)OC", "note": "(stereo not given in full)", "Potency": "22.4 µM (active)"},
      {"smiles": "NC(CO)Cc1ccccc1", "note": "(stereo not given)", "activity change, negative = inhibition": "-6.77%"},
      {"smiles": "CN1CCN(c2ncc3ncc(=O)n(C)c3n2)CC1", "activity change, negative = inhibition": "-9.15% [at 54.9 µM]"},
      {"smiles": "CNC(C)C(O)c1ccccc1", "note": "(stereo not given)", "activity change, negative = inhibition": "-5.77%"},
      {"smiles": "ClC1=C(Cl)C2(Cl)C3C4C=CC(C4)C3C1(Cl)C2(Cl)Cl", "note": "(stereo not given)", "activity change, negative = inhibition": "-9.98%"},
      {"smiles": "CN[C@@H](C)[C@H]1CC[C@@H](N)[C@@H](O[C@@H]2[C@@H](O)[C@@H](O[C@H]3OC[C@@](C)(O)[C@@H](NC)[C@@H]3O)[C@H](N)C[C@@H]2N)O1", "note": "(tested in a mixture with another compound)", "activity change, negative = inhibition": "-11.2% [at 54.9 µM]"},
      {"smiles": "C[C@]12CCC3C(CC[C@]4(O)CC(O)CC[C@@]34C=O)[C@]1(O)CCC2C1=CC(=O)OC1", "note": "(stereo not given in full)", "activity change, negative = inhibition": "-6.55%"},
      {"smiles": "C[C@]12CC[C@H](OS(=O)(=O)O)CC1=CCC1C2CC[C@]2(C)C(=O)CC[C@@H]12", "note": "(stereo not given in full)", "activity change, negative = inhibition": "-3.04%"},
      {"smiles": "CNC(=O)CSP(=S)(OC)OC", "activity change, negative = inhibition": "-9.61%"},
      {"smiles": "O=C(NC(=O)c1ccccc1Cl)Nc1ccc(OC(F)(F)F)cc1", "activity change, negative = inhibition": "-3.33%"}
    ]}
  ]
}
